# Menin MLL FP FL = menin-MLL binding inhibition, fluorescein peptide; FP activity change, % at 61.4 µM; 290,000 tested, under 10 active; Fluorescence polarization, fluorescein-MLL peptide displacement from menin; active means well fitted curve in the direction sought with a large enough effect in the polarisation, not every such curve was filed as active; inconclusive means small, poorly fitted or top-dose-only effect, or effect the other way, or a change in a side signal; inactive means no such curve, though single readings can be large or run the other way; the % refers to the polarisation
# Menin MLL FP TR = menin-MLL binding inhibition, Texas Red mutant peptide. Menin + Texas Red MLL mutant peptide, fluorescence polarization. AID 1768. actives 0.23% (n = 270,000). O00255. Potency, µM (top dose mostly 61.6 µM), hits mostly inhibitors; active means well fitted inhibition curve with a large enough effect in the polarisation, with a control signal flat, not every such curve was filed as active; inconclusive means small, poorly fitted or top-dose-only effect, or effect the other way, or a change in a side signal; inactive means no such curve, though single readings can be large or run the other way; the % refers to the polarisation
# Target sequence (O00255 whole entry, looked up): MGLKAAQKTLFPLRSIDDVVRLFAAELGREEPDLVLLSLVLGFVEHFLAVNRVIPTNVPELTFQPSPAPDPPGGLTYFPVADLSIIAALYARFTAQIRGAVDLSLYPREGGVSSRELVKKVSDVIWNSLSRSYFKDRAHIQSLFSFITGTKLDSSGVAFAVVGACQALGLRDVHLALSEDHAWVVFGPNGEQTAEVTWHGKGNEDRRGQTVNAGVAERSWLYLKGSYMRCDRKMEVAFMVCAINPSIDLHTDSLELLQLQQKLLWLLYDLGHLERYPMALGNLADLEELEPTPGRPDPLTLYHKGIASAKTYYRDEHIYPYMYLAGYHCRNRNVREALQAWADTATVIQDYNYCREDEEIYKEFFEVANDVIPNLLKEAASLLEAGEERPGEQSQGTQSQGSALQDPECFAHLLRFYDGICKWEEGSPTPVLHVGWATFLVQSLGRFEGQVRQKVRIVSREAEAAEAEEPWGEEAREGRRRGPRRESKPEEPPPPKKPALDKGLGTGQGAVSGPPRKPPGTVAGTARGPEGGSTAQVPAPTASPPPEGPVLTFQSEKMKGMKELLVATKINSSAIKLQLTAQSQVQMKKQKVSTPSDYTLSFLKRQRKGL
# CXXC DNA block = inhibitors of human MLL CXXC domain-DNA interaction | Q03164 | Potency, µM (series often up to 115 µM), actives largely listed as inhibitors | AID 2662 | MLL-CXXC / FITC-HOXA9 DNA fluorescence polarization | actives 0.037% (n = 290,000); active means well fitted inhibition curve with a large enough effect in the polarisation, with a control signal flat, not every such curve was filed as active; inconclusive means small, poorly fitted or top-dose-only effect, or effect the other way, or a change in a side signal; inactive means no such curve, though single readings can be large or run the other way; the % refers to the polarisation
#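 Steps: dispense CXXC domain solution (7 uM) → pin compounds or unlabeled HOX-A9 DNA control → 5 min ambient → add FLSN-HOX-A9 solution (50 nM) → spin → 30 min ambient → fluorescence polarization. Tris pH 7.5/NaCl/DTT/BSA buffer.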
# LMNA splice mod = changes lamin A minigene splicing in HeLa cells; HeLa LMNA splicing GFP/RFP minigene ratio, 48 h; Potency, µM (series often up to 46.1 µM), most hits filed as inhibitors; actives 0.01% (n = 200,000); active means well fitted inhibition curve with a large enough effect in the signal ratio, with a control signal flat, not every such curve was filed as active; inconclusive means small, poorly fitted or top-dose-only effect, or effect the other way, or a change in a side signal; the % refers to the signal ratio
#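 Read-out is the ratio of GFP to DsRed2 object intensity, acquired by 488 nm laser-scanning cytometry on HeLa lamin A-EGFP minigene reporter cells. Compound incubation 48 hrs at 37 °C in Opti-MEM with 2% FBS; DMSO 0.5% final.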
# MLL CXXC Fl = inhibitors of human MLL CXXC domain-DNA interaction. Potency, µM (highest dose often 345 µM), hits mostly inhibitors. actives 70% (n = 200). MLL CXXC-DNA binding, fluorescein FP. shares compounds with CXXC DNA block. AID 624160; further: nearly all actives have a fitted effect of over 80% in size
# MLL CXXC FP-TR = inhibitors of human MLL CXXC domain-DNA interaction, Texas Red format; shares compounds with CXXC DNA block; actives 40% (n = 200); MLL CXXC-DNA binding, Texas Red fluorescence polarization; Potency, µM (series often up to 345 µM), actives largely listed as inhibitors; further: nearly all actives have a fitted effect of over 75% in size
# MLL CXXC HTRF = MLL CXXC-DNA interaction inhibition, HTRF readout. shares compounds with CXXC DNA block. MLL CXXC-DNA binding, HTRF, biochemical. Potency, µM (series often up to 172 µM), hits mostly inhibitors. actives 30% (n = 210); further: nearly all actives have a fitted effect of over 80% in size
# Hits are given with their value; – = inactive; ? = inconclusive; · = not tested or not shown; [ ] = another dose, or the depositor's remark. Shown is part of a subset that was picked to be rich in hits. Unless noted, the call rests on the fitted dose curve; in most records, active means well fitted inhibition curve with a large enough effect; inconclusive means small, poorly fitted or top-dose-only effect; inactive means no such curve, though single readings can be large or run the other way.
SMILES,Menin MLL FP FL,Menin MLL FP TR,CXXC DNA block,LMNA splice mod,MLL CXXC Fl,MLL CXXC FP-TR,MLL CXXC HTRF
CCn1c(CSc2ncn[nH]2)nc2cc(C(=O)O)ccc21,–,·,?,?,–,126µM,–
O=C1OC(/C(=C\Nc2ccc(F)cc2F)[N+](=O)[O-])c2ccccc21 (stereo not given),–,–,?,·,–,126µM,–
Cn1c(SCC(=O)NCc2ccco2)nnc1-c1ccccc1,–,–,–,–,·,·,·
Nc1c(S(=O)(=O)O)cc(Nc2ccc(Cl)cc2)c2c1C(=O)c1ccccc1C2=O,–,?,·,·,·,·,·
Cc1nn2c(=O)cc(COC(=O)c3ccccc3NC(=O)C(C)Oc3ccccc3)nc2s1 (stereo not given),·,·,·,–,·,·,·
CCOc1ccc(NC(=O)C(C)Sc2nc3ncccc3o2)cc1 (stereo not given),·,·,·,–,·,·,·
N#C/C(=C\c1cccs1)C(=O)c1ccccc1Cl,–,·,22.4µM,·,17.9µM,71.1µM,?
CCOC(=O)C(C(=O)OCC)c1cc(Br)c2noc3c2c1C(=O)c1ccccc1-3,?,?,31.6µM,?,10µM,40µM,?
Cc1[nH][nH]c(=O)c1C(c1ccc(-c2ccc(F)cc2)o1)c1c(C)[nH][nH]c1=O,–,?,–,?,·,·,·
CC(/C=C1\NC(=S)NC1=O)=C\c1ccccc1,–,–,44.7µM,·,0.126µM,?,–
Cc1cc(=O)[nH]c2nnc(SCC(=O)NC(C)(C)C)n12,·,·,·,–,·,·,·
O=C1NC(=S)N/C1=C/c1cccc2ccccc12,–,?,–,·,·,·,·
CCCC[C@@H]1CCCO[C@@](C(=O)NCCOC)(C(F)(F)F)C1,–,–,·,·,·,·,·
CC(=O)C1(O)Cc2c(O)c3c(c(O)c2C(OC2CC(N)C(O)C(C)O2)C1)C(=O)c1c(O)cccc1C3=O (stereo not given),?,?,?,·,4.48µM,20µM,–
Cc1cc(C)c(NC(=O)CSc2nc3c([nH]c4ccccc43)c(=O)n2C)c(C)c1,·,·,·,–,·,·,·
CC(C)Cn1c(SCC(=O)NCc2ccco2)nnc1-c1ccncc1,–,–,?,–,1.59µM,–,–
CCn1c(CSc2nnc(-c3ccncc3)n2C)nc2cc(C(=O)O)ccc21,–,·,–,·,·,·,·
Nc1c(S(=O)(=O)O)cc(Nc2ccc(Nc3nc(Cl)nc(Nc4ccc(S(=O)(=O)O)cc4)n3)c(S(=O)(=O)O)c2)c2c1C(=O)c1ccccc1C2=O,–,?,10µM,?,17.9µM,17.9µM,6.11µM
CCc1cccc(NC(=O)CSC2=NS(=O)(=O)c3ccccc32)c1,–,–,31.6µM,–,89.5µM,113µM,15.3µM
Cc1cc(-c2ccccc2)c2c3c(cn2n1)c(=O)n(C)c(=O)n3C,–,–,–,–,·,·,·
Cc1[nH][nH]c(=O)c1C(c1ccc(-c2ccc(C(=O)O)cc2)o1)c1c(C)[nH][nH]c1=O,–,–,?,–,–,–,?
CC(=O)OCCNc1cc(N2CCN(C)CC2)c2noc3c2c1C(=O)c1ccccc1-3,?,?,?,–,·,·,·
N#CC1(C#N)C(c2ccccc2)OC23CCCCC2C1(C#N)C(=N)O3 (stereo not given),?,–,?,–,·,·,·
Cc1ccc(N/C=C(\C2OC(=O)c3ccccc32)[N+](=O)[O-])c(C)c1 (stereo not given),–,–,–,·,·,·,·
COCCn1c(C(=O)N2CCCC2)cc2c1C[C@H]1CN(C(=O)c3ccccc3)[C@@](Cc3ccc(OC)cc3)(C(=O)OC)[C@@H]21,–,–,·,·,·,·,·
Cc1cc(-c2ccccc2)c2c3c(c(-c4ccccc4)n2n1)c(=O)n(C)c(=O)n3C,?,–,50.1µM,–[0.0737 µM],–,–,–
C=CCOC(=O)C(=O)/C=C/c1csc2ccccc12,?,?,?,·,–,?,–
Nc1c(N=Nc2ccc(-c3ccc(N=Nc4cc(S(=O)(=O)O)c5ccccc5c4N)cc3)cc2)cc(S(=O)(=O)O)c2ccccc12,?,?,35.5µM,·,22.5µM,25.2µM,9.68µM
N#CC1(C#N)C(c2ccccc2)OC23CCCCCC2C1(C#N)C(=N)O3 (stereo not given),–,–,50.1µM,–,50.3µM,?,–

# Compound activity (PubChem)
